{"source": "PubChem BioAssay (EPA / NIEHS)", "note": "Several values for one entry are separate records, joined by “and”; a condition that tells them apart may be missing. Identical values can stand only once. Activity calls are given as the source filed them. Rule for the calls: active = hit-call score of the fitted dose curve at least 0.9, where 1 is the maximum; inactive = score below 0.9.", "data": [{"read-out": "Macrophage colony-stimulating factor (MCSF), CSF1 (gene 1435)", "experiment": "BSK_hDFCGF_MCSF: BioMAP Diversity Plus: hDFCGF Assay for Macrophage colony-stimulating factor (MCSF) Biomarker Activity (AID 2283060)", "conditions": "primary human foreskin fibroblasts; actives raise or lower the signal", "method": "BSK_hDFCGF is a cell-based, multiplexed-readout assay that uses foreskin fibroblast, a human skin primary cell, with measurements taken at 24 hours after chemical dosing in a 96-well plate.BSK_hDFCGF_MCSF is an assay component measured in the BSK_hDFCGF assay. It measures M-CSF antibody related to regulation of gene expression using ELISA technology.Data from the assay component BSK_hDFCGF_MCSF was analyzed into 1 assay endpoint. This assay endpoint, BSK_hDFCGF_MCSF, was analyzed with bidirectional fitting relative to DMSO as the negative control and baseline of activity. Using a type of binding reporter, gain or loss-of-signal activity can be used to understand changes in the signaling as they relate to the gene CSF1. Furthermore, this assay endpoint can be referred to as a primary readout, because this assay has produced multiple assay endpoints where this one serves a signaling function. To generalize the intended target to other relatable targets, this assay endpoint is annotated to the cytokine intended target family, where the subfamily is colony stimulating factor.\nThe levels of cell surface (or secreted, indicated by the prefix \"s\") biomarker endpoints were measured by ELISA. Overt cytotoxicity to cells in confluent adherent cultures (all systems other than the BT system) was assessed by measuring total protein levels using sulforhodamine B (SRB) staining in parallel cultures at the time of biomarker measurements, indicated as SRB endpoints. For proliferation assays for adherent cell types, individual cell types are cultured at sub-confluence and relative cell numbers quantified by SRB staining at time points optimized for each system (48 h: 3C and CASM3C systems; 72 h: BT and HDF3CGF systems; 96 h: SAg system). SRB was performed by staining cells with 0.1% SRB after fixation with 10% TCA and reading wells at 560 nm.Viability and proliferation of PBMC (T cells) was quantified by Alamar Blue reduction for the SAg and BT systems. For PBMC viability (referred to as PBMC Cytotoxicity within the assay endpoint names), cells were plated (75,000/well in a 96-well plate) and then chemical samples added for 1 h before addition of activators, SEB and TSST-1 (20 ng/mL final concentration each). Cells were incubated for 90 h. Then, Alamar Blue (20 uL/well) (Invitrogen, Cat DAL1100) was added for 6 h, and the plates were read with a fluorescence microplate reader at 546/580 nm (excitation/emission). For PBMC proliferation, cells were plated and activated as above but incubated for only 16 h prior to addition of Alamar Blue. Plates were read after 6 h.", "values": [{"smiles": "Cc1cccc(N)c1N", "AC50": "0.853 µM (active)"}, {"smiles": "ClCCOCCCl", "outcome": "inactive"}, {"smiles": "CC(C)(C)OOC(=O)c1ccccc1", "AC50": "34.1 µM (active)"}, {"smiles": "O=C(N[C@H](c1ccccc1)[C@@H]1CN2CCC1CC2)c1c(Cl)ccc(C(F)(F)F)c1Cl", "outcome": "inactive"}, {"smiles": "Nc1ccc(N=Nc2ccccc2)cc1", "outcome": "inactive"}, {"smiles": "CC(O)CCO", "note": "(stereo not given)", "outcome": "inactive"}, {"smiles": "CN(C)c1ccccc1", "outcome": "inactive"}, {"smiles": "CCC[CH2][Sn]([Cl])([CH2]CCC)[CH2]CCC", "AC50": "0.148 µM (active)"}, {"smiles": "Clc1ccc(C(c2ccc(Cl)cc2)C(Cl)(Cl)Cl)cc1", "AC50": "10.9 µM (active)"}, {"smiles": "O=C(O)C1C2CCC(O2)C1C(=O)O", "note": "(stereo not given)", "outcome": "inactive"}, {"smiles": "COC(=O)Nc1nc2ccccc2[nH]1", "outcome": "inactive"}, {"smiles": "O=C(Oc1ccc(Br)cc1)N1CCN2CCC1CC2", "outcome": "inactive"}, {"smiles": "O=[N+]([O-])C(Br)(CO)CO", "AC50": "26.6 µM (active)"}, {"smiles": "COC(=O)c1ccccc1N", "outcome": "inactive"}, {"smiles": "CCNS(=O)(=O)C(F)(F)C(F)(F)C(F)(F)C(F)(F)C(F)(F)C(F)(F)C(F)(F)C(F)(F)F", "AC50": "17 µM (active) and 22.2 µM (active) and 28.5 µM (active)"}, {"smiles": "ClC1=C(Cl)[C@]2(Cl)[C@H]3[C@H]([C@@H]4C=C[C@H]3C4)[C@@]1(Cl)C2(Cl)Cl", "AC50": "16.3 µM (active)"}, {"smiles": "CC(C)(C)OOC(C)(C)CCC(C)(C)OOC(C)(C)C", "outcome": "inactive"}, {"smiles": "CC(C)COC(=O)c1ccccc1C(=O)OCC(C)C", "AC50": "14.4 µM (active)"}, {"smiles": "CC(C)(O)c1cnn2c(-c3ccc(F)c(-c4c(F)cccc4C#N)c3)cnc2n1", "outcome": "inactive"}, {"smiles": "CCCCCCCCOC(=O)c1ccc(C(=O)OCCCCCCCC)c(C(=O)OCCCCCCCC)c1", "outcome": "inactive"}, {"smiles": "O=C1CCCO1", "outcome": "inactive"}, {"smiles": "[Cl-].[Cl-].[Hg+2]", "AC50": "10.7 µM (active)"}, {"smiles": "Cc1ccc(N)cc1", "outcome": "inactive"}, {"smiles": "CCCCCCCCCCCCCN1CC(C)OC(C)C1", "note": "(stereo not given)", "outcome": "inactive"}, {"smiles": "O=C(Nc1ccccc1)c1ccccc1I", "outcome": "inactive"}, {"smiles": "Cc1ccc(N)c(N)c1", "outcome": "inactive"}, {"smiles": "OCCCl", "outcome": "inactive"}, {"smiles": "CN(C)c1ccc(C(=O)c2ccc(N(C)C)cc2)cc1", "outcome": "inactive"}, {"smiles": "Nc1cc(Cl)cc(C(=O)O)c1Cl", "outcome": "inactive"}, {"smiles": "CN(C)C(=O)Nc1ccc(Cl)cc1", "outcome": "inactive"}, {"smiles": "Brc1ccc(Oc2ccccc2)cc1", "outcome": "inactive"}, {"smiles": "c1ccc(N=Nc2ccccc2)cc1", "outcome": "inactive"}, {"smiles": "Clc1ccc(C(c2ccc(Cl)cc2)C(Cl)Cl)cc1", "AC50": "7.94 µM (active)"}, {"smiles": "Cn1cc(-c2ccccc2)c(=O)c(-c2cccc(C(F)(F)F)c2)c1", "outcome": "inactive"}, {"smiles": "OCCOCCO", "outcome": "inactive"}, {"smiles": "CCOC(=O)[C@]1(c2ccccc2)Oc2ccccc2[C@@H]1N", "AC50": "28.4 µM (active)"}, {"smiles": "CCCCCCCCn1sccc1=O", "AC50": "1.07 µM (active)"}, {"smiles": "CCCCCOC(=O)c1ccccc1C(=O)OCCCCC", "AC50": "9.05 µM (active)"}, {"smiles": "c1ccc2c(c1)-c1cccc3cccc-2c13", "outcome": "inactive"}, {"smiles": "COc1cc(C=O)cc2c1[C@H](COC(N)=O)[C@]1(OC(C)=O)ON2C[C@H]2[C@@H]1N2C(C)=O", "AC50": "1.08 µM (active)"}]}]}
